MK inhibit: inhibitors of Streptococcus pneumoniae mevalonate kinase; inhibition, % at 10 µM; purified MK, PK/LDH-coupled NADH absorbance 340 nm; 65,000 tested, 0.48% active;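 active = ranked among the strongest by inhibition in the single 10 µM screen, a fixed top-ranked set picked for dose follow-up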
A340 absorber: compounds absorbing at 340 nm | AID 708 | 65,000 tested, under 10 active | compound absorbance at 340 nm, fold over control | fold change at 10 µM;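 active = at 10 µM dose, initial 340 nm absorbance at least 2 fold that of control wells; inactive = change under 2 fold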;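 note: initial absorbance extrapolated from kinetic A340 decline of NADH oxidation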
Spn PMK inh: inhibitors of Streptococcus pneumoniae phosphomevalonate kinase; purified PMK, PK/LDH-coupled NADH absorbance 340 nm; inhibition, % at 10 µM; 65,000 tested, 0.49% active;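 active = top-ranked compounds by inhibition in the single 10 µM screen, taking a fixed number of the strongest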;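 note: 0% = full reaction with DMSO carrier and 100% = background rate without enzyme reaction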
NADH coupling: inhibition of NAD/NADH coupling enzymes, library profiling | 65,000 tested, 0.02% active | coupled PK/LDH NADH assays, four targets | IC50, µM (top dose mostly 10 µM), for inactives: top-dose inhibition | AID 774;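 active = single-dose screening hits from any of four coupled enzyme assays that gave an IC50 when retested across doses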;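 note: the DPM-DC format reads NADH fluorescence rather than 340 nm absorbance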
Fluor 339 460: intrinsic fluorescence of library compounds, ex339/em460 – biochemical, MLSMR library, data from DPM-DC assay, artefact control, profiling panel; compound autofluorescence, ex339/em460 nm, NADH buffer; hits give high values; 1 = no-compound wells, NADH background; fluorescence fold increase at 10 µM; 65,000 tested, 5.5% active; AID 709;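 active = at 10 µM, mean starting fluorescence two-fold or more over control wells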;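 note: signal is the first read of a kinetic run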
Spn DPM-DC inh: inhibitors of Streptococcus pneumoniae diphosphomevalonate decarboxylase; calls only at 10 µM; purified DPM-DC, PK/LDH coupled NADH fluorescence; 65,000 tested, 0.49% active;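 active = the 320 compounds with the highest percent inhibition in the single-dose primary screen, excluding strongly autofluorescent ones, cut at about 32% in these data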;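 note: kinetic rate of NADH fluorescence loss reporting ADP formed by the decarboxylase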
Starred values were filed as active, the others as inactive; i = inactive; . = no result shown; + = active, no number. Shown are actives, neighbours in structure and some others; about 6.5% of the full set was active somewhere.

SMILES | MK inhibit | A340 absorber | Spn PMK inh | NADH coupling | Fluor 339 460 | Spn DPM-DC inh
CCCc1nc(SCC(N)=O)[nH]c(=O)c1CC | 5.0 | 0.98 | 16.0 | 7.0% | 1.13 | i
Cn1c(=O)c2c(nc(N3CCOCC3)n2CCSc2nc3ccccc3s2)n(C)c1=O | 10.0 | 1.04 | 19.0 | 10.0% | 1.12 | i
COC(=O)c1cnn2c3c(c(C)nc12)CCCC3 | 3.0 | 0.99 | 24.0 | 14.0% | 4.83* | .
Cn1c(SCc2ccccn2)nnc1-c1ccncc1 | 0.0 | 1.02 | 10.0 | 3.0% | 1.13 | i
CCOc1cc(C(=O)N(C)Cc2cc3cc(OC)ccc3[nH]c2=O)cc(OCC)c1OCC | 13.0 | 1.03 | 13.0 | 6.0% | 1.64 | i
CCOC(=O)CSc1nc(N2CCOCC2)c2c(c1C#N)CC(C)(C)N(C)C2 | 0.0 | 1.08 | 2.0 | 3.0% | 1.19 | i
COc1ccc(C(=O)N2CCN(Cc3ccccc3C)CC2)cc1OC | 12.0 | 1.03 | 11.0 | 10.0% | 1.1 | i
O=S(=O)(c1ccccc1F)N(Cc1ccco1)Cc1nnc(-c2ccccc2Br)o1 | 6.0 | 1.01 | 4.0 | 3.0% | 1.07 | i
Cc1cc(-c2ccco2)n2c(nc3ccccc32)c1C#N | 7.0 | 1.07 | 6.0 | 4.0% | 1.15 | i
COCCOC(=O)c1c(C)n(C)c2ccc(OC(=O)C3CC3)cc12 | 0.0 | 1.03 | 1.0 | 0.0% | 1.12 | i
CCc1ccc(OCC(=O)N(C)C)c(Br)c1 | 9.0 | 1.07 | 8.0 | 9.0% | 1.11 | i
CC(NC(=O)OC(C)(C)C)C(=O)Oc1ccc2ccc(=O)oc2c1 (stereo not given) | 6.0 | 1.03 | 0.0 | 3.0% | 2.3* | .
COc1c2ccoc2nc2c(OC)c(OCC(O)C(C)(C)O)ccc12 (stereo not given) | 5.0 | 1.04 | 0.0 | 1.0% | 2.45* | .
c1ccc2c(c1)nnn2Cc1nnc2sc(-c3ccc4c(c3)OCCO4)nn12 | 10.0 | 1.07 | 11.0 | 18.0% | 2.93* | +
COC(=O)c1cc(NCc2ccccc2F)ccc1N1CCOCC1 | 12.0 | 0.99 | 17.0 | 13.0% | 1.82 | i
Cc1ccc(C2C(C(=O)c3sc(C)nc3C)=C(O)C(=O)N2CCCN(C)C)o1 (stereo not given) | 10.0 | 1.05 | 10.0 | 7.0% | 1 | i
Cc1ccc(S(=O)(=O)N2CCN(C(=O)CSc3nnnn3C)C2)cc1 | 7.0 | 1 | 12.0 | 2.0% | 1.02 | i
COc1cc(OC)cc(C(=O)N2CCN(Cc3ccccc3C(F)(F)F)CC2)c1 | 50.0* | 1.05 | 0.0 | 17.0% | 1.05 | i
OCCN(CCO)c1nc(N2CCCCC2)c2nc(N(CCO)CCO)nc(N3CCCCC3)c2n1 | 4.0 | 1 | 2.0 | 3.0% | 2.25* | .
CC(C)c1nc2oc3c(NCc4ccccn4)ncnc3c2c2c1COC(C)(C)C2 | 12.0 | 1 | 14.0 | 20.0% | 2.99* | +
Cc1cc(S(=O)(=O)N(Cc2ccc3c(c2)OCO3)CC2CCCO2)ccc1-n1cnnn1 (stereo not given) | 0.0 | 1.04 | 10.0 | 3.0% | 1.13 | i
COc1ccc2nc(NC(=O)C3CCCN(S(=O)(=O)c4cccc5nsnc45)C3)sc2c1 (stereo not given) | 7.0 | 0.98 | 8.0 | 4.0% | 1.03 | i
Cc1[nH]nc2c1C(c1ccccc1F)CC(=O)N2 (stereo not given) | 10.0 | 0.99 | 13.0 | 8.0% | 1.04 | i
Cc1cc(C(=O)Nc2ccc(S(=O)(=O)Nc3nccs3)cc2)c(C)o1 | 18.0 | 1 | 8.0 | 13.0% | 0.82 | i
CC1(C)Cc2nc3oc4c(NCc5ccccc5)ncnc4c3cc2CO1 | 8.0 | 1.02 | 5.0 | 7.0% | 3.76* | .
SMILES | MK inhibit | A340 absorber | Spn PMK inh | NADH coupling | Fluor 339 460 | Spn DPM-DC inh
CCOC(=O)c1cc(-c2ccncc2)nc2c1c(C)nn2C | 4.0 | 1.04 | 19.0 | 12.0% | 5.06* | .
COCCNC(=O)c1c(N)sc2c1CCCC2 | 2.0 | 1.03 | 12.0 | 11.0% | 2.12* | i
N#Cc1c(-c2ccccc2)cc(-c2ccco2)c(C#N)c1N | 8.0 | 1.06 | 0.0 | 4.0% | 2.26* | .
CCOc1ccccc1NC(=O)Cn1nnc(-c2ccc(OCC)c(OCC)c2)n1 | 9.0 | 1.05 | 6.0 | 5.0% | 1.09 | i
CCOc1ccc(S(=O)(=O)Nc2ccccc2C(=O)NCC2CCCO2)cc1 (stereo not given) | 5.0 | 1.04 | 8.0 | 7.0% | 2.14* | .
CCOC(=O)c1ccccc1NC(=O)CN(c1ccccc1)S(=O)(=O)N(C)C | 7.0 | 1.04 | 7.0 | 6.0% | 1.11 | i
CC(C)COC(=O)C1C2C=CC3(CN(C4CCCC4)C(=O)C13)O2 (stereo not given) | 3.0 | 1.02 | 8.0 | 4.0% | 1.11 | i
CC(C)C(=O)Nc1cc2c(cc1C(=O)c1ccccc1)OCCO2 | 8.0 | 0.99 | 3.0 | 4.0% | 1.14 | i
CCOC(=O)c1c(-c2ccccc2)oc2ccc(O)c(CN3CCOCC3)c12 | 16.0 | 1.14 | 0.0 | 7.0% | 1.22 | i
CCOC(=O)N1CCN(c2cc(C)nc3nc(C)nn23)CC1 | 5.0 | 1.02 | 4.0 | 5.0% | 2.1* | .
Cn1nc(-c2ccc(Cl)cc2)c2cc(C(=O)NCCCN3CCOCC3)sc21 | 6.0 | 1.1 | 10.0 | 8.0% | 2.1* | .
Cc1nn(-c2ccccn2)c2c1C(c1ccsc1)C1=C(CCCC1=O)N2 (stereo not given) | 0.0 | 1.11 | 9.0 | 5.0% | 4.9* | .
CCCCn1c2nc3ccccc3nc2c2c(=O)n(CC(C)C)cnc21 | 12.0 | 0.99 | 24.0 | 18.0% | 1.71 | .
COc1ccc(N2CC(O)=C(c3nc4ccccc4s3)C2=N)c(OC)c1 | 0.0 | 1.05 | 13.0 | 10.0% | 1.56 | i
O=c1n(CCCN2CCN(c3cccc(Cl)c3)CC2)nc2ccccn12 | 8.0 | 0.98 | 2.0 | 3.0% | 2.37* | .
CCCCC(c1nnnn1CCOC)N1CCN(c2cccc(OC)c2)CC1 (stereo not given) | 10.0 | 0.97 | 18.0 | 9.0% | 1.1 | i
CCCCc1ccc(C2C(C#N)=C(N)SC(N)=C2C#N)s1 | 6.0 | 1.03 | 6.0 | 4.0% | 1.11 | i
COc1ccc(-n2nc3cc(C)c(NC(=O)C(C)C)cc3n2)cc1 | 3.0 | 1.04 | 8.0 | 6.0% | 5.11* | .
CC(C)COC(=O)n1ccc(C(=O)N2CCCCC2)n1 | 4.0 | 0.99 | 25.0* | 11.0% | 1.04 | i
COc1ccc(-c2nc(N3CCCC3)nc3nn4c(C)cc(C)nc4c23)cc1 | 0.0 | 1.04 | 18.0 | 10.0% | 2.18* | i
CCN1CCN(C(=O)c2nn(-c3ccc(C)cc3)c(=O)c3c2c2ccccc2n3C)CC1 | 10.0 | 1.02 | 13.0 | 8.0% | 1.44 | i
CCOc1ccc2[nH]c(=O)c(CN(CCO)C(=O)c3ccccc3F)cc2c1 | 0.0 | 1.09 | 1.0 | 6.0% | 3.04* | i
Cc1ccc2[nH]c(=O)c3cc(C(=O)NCCN4CCN(C)CC4)sc3c2c1 | 7.0 | 1.02 | 21.0 | 5.0% | 2.43* | .
Cc1c(NC(=O)C2CCN(S(=O)(=O)c3ccccc3)CC2)c(=O)n(-c2ccccc2)n1C | 14.0 | 1.02 | 14.0 | 21.0% | 1.1 | +
CCOc1cc(C2C(C(=O)N3CCCCC3)=C(C)NC3=C2C(=O)CCC3)cc(Br)c1O (stereo not given) | 13.0 | 1.17 | 9.0 | 16.0% | 2.52* | i
O=C(COc1ccc(Cl)cc1)Nc1ccc2oc(-c3ccncc3)nc2c1 | 4.0 | 1.04 | 13.0 | 9.0% | 4.79* | .

Screening data from PubChem.
